Shown are actives, neighbours in structure and some others; about 11% of the full set was active somewhere.
3T3 cytotox – kills NIH 3T3 cells; 94,000 compounds, 4.3% hits; Potency, µM (titrated, usually from 96.7 µM), most hits filed as inhibitors; AID 1345082; NIH 3T3 viability, CellTiter-Glo ATP luminescence, 48-72 h; note: nearly all actives have a fitted effect of over 55% in size
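ATP-dependent luminescence (CellTiter-Glo) served as the viability signal for NIH 3T3 cells treated with compound for 48 or 72 hr at 37 °C.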
NPR1 antag – antagonists of human natriuretic peptide receptor Npr1; AID 1347048; Potency, µM (titrated, usually from 46.3 µM), most hits filed as inhibitors; 76,000 compounds, 1.6% hits; HEK293 hNpr1 GloSensor cGMP, ANP-stimulated luminescence; P16066; calls by dose curve; note: nearly all actives have a fitted effect of over 60% in size
Target sequence (P16066 whole entry, looked up): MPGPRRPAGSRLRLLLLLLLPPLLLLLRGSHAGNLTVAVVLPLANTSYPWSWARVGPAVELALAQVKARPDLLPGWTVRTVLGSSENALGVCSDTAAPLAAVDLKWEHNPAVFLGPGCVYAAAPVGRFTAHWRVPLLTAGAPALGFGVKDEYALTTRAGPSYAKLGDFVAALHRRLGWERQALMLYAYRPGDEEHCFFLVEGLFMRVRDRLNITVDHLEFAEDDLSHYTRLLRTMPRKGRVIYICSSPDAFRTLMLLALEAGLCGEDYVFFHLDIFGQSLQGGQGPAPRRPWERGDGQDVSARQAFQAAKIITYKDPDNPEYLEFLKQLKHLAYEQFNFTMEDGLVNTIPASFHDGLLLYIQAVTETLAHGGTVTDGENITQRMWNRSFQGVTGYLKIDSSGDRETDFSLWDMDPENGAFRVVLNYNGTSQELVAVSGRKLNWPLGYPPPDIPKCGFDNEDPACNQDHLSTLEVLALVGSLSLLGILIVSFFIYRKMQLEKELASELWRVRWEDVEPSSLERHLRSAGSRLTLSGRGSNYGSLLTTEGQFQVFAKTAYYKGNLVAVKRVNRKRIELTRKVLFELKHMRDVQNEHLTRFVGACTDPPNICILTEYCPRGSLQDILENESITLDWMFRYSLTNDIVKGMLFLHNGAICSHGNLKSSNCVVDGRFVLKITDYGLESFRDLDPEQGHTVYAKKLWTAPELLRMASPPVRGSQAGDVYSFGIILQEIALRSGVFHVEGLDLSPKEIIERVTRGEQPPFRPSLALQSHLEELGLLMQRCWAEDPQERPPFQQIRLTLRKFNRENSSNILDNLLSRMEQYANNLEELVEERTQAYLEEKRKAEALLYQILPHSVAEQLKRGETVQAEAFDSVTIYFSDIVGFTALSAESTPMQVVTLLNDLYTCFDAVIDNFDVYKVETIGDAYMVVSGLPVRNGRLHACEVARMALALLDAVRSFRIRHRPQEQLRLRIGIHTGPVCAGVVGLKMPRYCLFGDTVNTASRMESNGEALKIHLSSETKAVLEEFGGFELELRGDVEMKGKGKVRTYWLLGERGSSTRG
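HEK293 cells stably expressing human Npr1 and cGMP GloSensor pGS-40F, loaded 2 h with 2% GloSensor reagent, given compound 30 min at room temperature. Luminescence read before and 20 min after 0.1 nM hNppA.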
HEK293 tox – kills HEK 293 cells. HEK 293 viability, ATP luminescence (CellTiter-Glo), 48-72 h. Potency, µM (highest dose often 115 µM), usual class: inhibitors. 94,000 compounds, 6.6% hits. AID 1345083; note: nearly all actives have a fitted effect of over 60% in size
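Luminescence from cellular ATP, measured with CellTiter-Glo, indicates HEK 293 viability. Cells plated at 250 cells/well are treated with compound for 48 or 72 hr at 37 degree Celsius before reagent addition.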
Luciferase inh – Photinus pyralis luciferase inhibition; P08659; purified P. pyralis luciferase, luminescence, biochemical; Potency, µM (top dose mostly 115 µM), usual class: inhibitors; 76,000 compounds, 2.5% hits; AID 1347043; note: nearly all actives have a fitted effect of over 65% in size
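FLuc 10nM, D-luciferin 10uM, ATP 10uM, Mg acetate 10mM, Tris acetate pH 7.5, Tween/BSA; cpd qHTS; enzyme added last; CCD luminescence.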
Hits are given with their value; - = inactive; ? = inconclusive; . = no result given. Unless noted, calls come from the whole dose curve; as a rule, active = well fitted curve in the direction sought with a large enough effect; inconclusive = small, poorly fitted or top-dose-only effect, or another doubt; inactive = no such curve, though single readings can be large; an effect the other way counts as inactive or inconclusive.

SMILES | 3T3 cytotox | NPR1 antag | HEK293 tox | Luciferase inh
Cc1ccc(-c2cnc3n[nH]c(-c4ccccc4)c3n2)cc1 | ? | - | 31.6µM | -
O=C(Nc1cccc(Cl)c1)C1CCc2nnc(C3CC3)n21 (centres undefined) | - | . | - | .
COc1ccc(CN2CCC3(C2)C(=NC2CCCC2)NC(=O)N3c2cccnc2)cc1 (centres undefined) | ? | . | - | .
O=[S+]([O-])(c1ccccc1)N1CCN(Cc2ccccc2-c2ccccc2F)CC1 | ? | . | 22.4µM | .
COc1nc2nc(CCc3ccccc3)n(C)c2cc1-c1cccc(CO)c1 | ? | - | ? | 71µM
CCCNC(=O)Cc1ccc(N(Cc2ccc(C)cc2)C(=O)c2ccco2)cc1 | - | - | ? | -
Cc1nc(C(=O)N2CCCC(CCc3cccc(C(F)(F)F)c3)C2)c(C)o1 (centres undefined) | ? | - | 25µM | -
CNC(=O)c1cccc(-c2cnc3[nH]cc(CC(=O)NCc4cccs4)c3c2)c1 | 89µM | - | ? | -
O=C(NCc1cccs1)c1ccc2nnc(-c3cc(F)ccc3F)n2c1 | - | . | - | .
CC1CCN(C(=O)[C@@H](C)C2CC[C@@]3(C)CC[C@H](NC(=O)Cc4ccccc4)[C@@H](C)[C@@H]3[C@H]2O)CC1 (some centres undefined) | - | - | - | -
Cc1oc(-c2cccc(Cl)c2)nc1CN1CCN(C(=O)N(C)C)CC1 | - | - | ? | -
O=C(NCc1ccccn1)C1CCN(C(=O)c2ncn3c2COC(c2ccc(Cl)cc2)C3)CC1 (centres undefined) | - | - | - | 32µM
C=CCn1cc(CN2CCOc3c(O)cc(-c4cccc(Cl)c4)cc3C2)cn1 | ? | - | ? | -
O=C(NCC1CC1)c1nc2sccn2c1-c1ccccc1 | - | . | - | .
COc1ccc(-c2cc(C(=O)NCC(F)(F)F)c3c(C4CCNC4)nn(C)c3n2)cc1 (centres undefined) | ? | . | 79.4µM | .
Cc1cc(S(=O)(=O)N2CCC(c3noc(COc4ccc(F)cc4)n3)CC2)ccc1F | 35.5µM | ? | 25.1µM | -
CN(Cc1ccc(Oc2ncccn2)cc1)CC1CCN(CCc2ccc(F)cc2)CC1 | 50µM | - | ? | -
CCC1Oc2ccc(NC(=O)c3ccc([N+](=O)[O-])cc3)cc2CN(Cc2ccccc2)C1=O (centres undefined) | - | - | - | -
O=C(c1cccc(F)c1)N1CC(Oc2ccc(-c3nc(-c4ccccc4)no3)cc2)C1 | - | - | ? | -
COc1ccccc1Nc1cnc2ccc(-c3ccc(F)cc3)nn12 | ? | - | 71µM | -
CC(C)C1=NOC2(CCN(C(=O)c3ccc4c(c3)OCO4)C2)C1 (centres undefined) | 79µM | . | - | .
COc1ccc(CCC(=O)N2CCC(Oc3ccc(-c4noc(C)n4)cc3)C2)cc1 (centres undefined) | - | - | ? | 40µM
O=C(NCc1ccccc1)c1ccccc1OC1CN(Cc2cccnc2Cl)C1 | ? | . | 44.7µM | .
Cn1nc(-c2ccncc2)cc1NC(=O)Cc1ccc(F)cc1 | ? | . | - | .
COC[C@@H]1CN(Cc2cccc(C#N)c2)C[C@H]1C(=O)N(C)C | - | - | - | -
SMILES | 3T3 cytotox | NPR1 antag | HEK293 tox | Luciferase inh
COc1ccc(-c2cc(C[C@@H]3CC[C@H](O)[C@@H](CN(Cc4ccccc4OC)Cc4ccccc4OC)O3)no2)cc1 | ? | 10µM | ? | ?
COc1ccc(NC(=O)c2ccc(CN3C(=O)NC4(CCOCC4)C3=O)cc2)cc1 | - | - | - | 28µM
CCOCC(=O)Nc1nn(-c2ccc(F)cc2)c2cccc(N3CCOC3=O)c12 | - | - | ? | 35.5µM
COc1ccc(-c2ccc3c(c2)C(=O)N2CCN(C(=O)CC(C)(C)C)C[C@@H]2C(=O)N3)cc1 | ? | - | ? | -
Cc1ccccc1OCc1nc(C2CN(C(=O)Cc3cccc(F)c3)C2)no1 | 39.8µM | - | 44.7µM | -
COc1ccc(-c2cc(N3CCC(NC(=O)c4ccc5c(c4)OCO5)C3)n[nH]2)cc1 (centres undefined) | ? | - | 79µM | -
CC(C)c1nc2c(c(-c3ccc(Cl)cc3)n1)CCN(Cc1ccc(C#N)cc1)CC2 | ? | . | 40µM | .
O=C(NC1CCN(CCn2nc3n(c2=O)CCCC3)C1)c1cccc(Cl)c1 (centres undefined) | - | . | - | .
OC1CCOC2(CCN(Cc3ccc(OC(F)(F)F)cc3)CC2)C1 (centres undefined) | - | - | - | -
O=C(NCc1cccc(Cl)c1)C1CCN(C(=O)c2ncn3c2COC(c2ccc(F)cc2)C3)CC1 (centres undefined) | - | - | - | 25µM
Cc1ccc(OCC(=O)N2CCCN(S(C)(=O)=O)c3ccccc32)cc1 | 22µM | - | - | -
Cc1ccccc1N1CCN(C(=O)[C@@]23CCCC[C@H]2N(CCC(C)C)C(=O)CC3)CC1 | ? | - | ? | -
Cc1ccc(S(=O)(=O)N2CCC(OC3CCN(Cc4ccccc4)CC3)CC2)cc1C | 35µM | - | ? | -
O=C(NCCCc1ccccc1)c1cccc2c1CCN2C(=O)C1CC1 | ? | - | ? | -
C=CCOC(=O)C1=C(C)N=C2SC=C(CC(=O)N3CCCC3)N2C1c1ccc(OC)cc1OC (centres undefined) | - | - | ? | -
CSc1ccc(-c2cccc(C(=O)NCC(=O)NCC(F)F)c2)cc1 | - | . | - | .
COCc1ccc2c(c1)c(OC(C)(C)C(=O)NCc1cnccn1)nn2Cc1ccccc1 | 40µM | - | ? | -
COc1ccc(-c2cnc3[nH]cc(CC(=O)N(C)C)c3c2)cc1 | 12.6µM | ? | ? | 22.4µM
COc1ccccc1C(=O)N1CCC2(CC1)CC(O)CCO2 (centres undefined) | - | . | - | .
Cc1noc(C)c1-c1cc2c(cc(C)n2CCN(C)C)c(-c2ccccc2)n1 | 22.4µM | - | ? | -
O=C(c1c[nH]c2ccccc12)N1CCC2(CNS(=O)(=O)c3cccnc3O2)C1 (centres undefined) | - | . | - | .
CCCS(=O)(=O)N[C@H]1C[C@@H](c2nc(-c3ccc(OC)cc3)no2)N(C)C1 | - | - | ? | ?
COc1ccc(OC)c(CN2CCNc3cnc(-c4ccccc4)cc3C2)c1 | 89µM | - | 56µM | -
COc1ccc(CC2CCOC3(CCN(C(=O)c4cc5ccccc5[nH]4)CC3)C2)cc1 (centres undefined) | ? | - | 32µM | -
Cn1ccc2c(C(=O)NCc3cccnc3)nc(-c3ccc(F)cc3)cc21 | ? | - | 100µM | -
SMILES | 3T3 cytotox | NPR1 antag | HEK293 tox | Luciferase inh
COc1ccc(-c2cn3cc(C(=O)NCCO)nc3c(=O)n2CC2CC2)c(F)c1 | - | - | ? | -
O=C1CC(c2ccccc2)N(Cc2ccncc2)CCCN(Cc2ccccn2)CCN1 (centres undefined) | - | - | ? | -
O=C(Nc1ccc(F)cc1)C1CN(S(=O)(=O)c2cccnc2)CC12CCCCC2 (centres undefined) | - | - | ? | -
Cc1cc(C)cc(-c2ccc(CN3CCCC3C(=O)N3CCN(Cc4ccccc4)CC3)cc2)c1 (centres undefined) | 13µM | . | 20µM | .
COC(=O)[C@@H]1Cc2c([nH]c3ccccc23)[C@H]2C[C@@H](NC3CC3)C[C@@H](c3ccc(F)cc3)N21 | 28.2µM | ? | 8.91µM | -
O=C(c1ccc(Cl)cc1)N1CCC2(CC1)CC(c1cccc(C(F)(F)F)c1)=NO2 | ? | . | 31.6µM | .
O=C(C1CC1)N1CCCC(N2CCN(c3cccc(C(F)(F)F)c3)CC2)C1 (centres undefined) | - | - | ? | -
COc1ccccc1-c1cccc(CN2CCCC(C(=O)NCC(F)F)C2)c1 (centres undefined) | ? | . | 40µM | .
COc1ccc(NC(=O)c2cn3cc(-c4cccc(C(F)(F)F)c4)sc3n2)cc1 | - | . | - | .
Cc1ccc2oc([C@H]3CCN(Cc4cccc(Cl)c4)C3)nc2c1 | ? | - | ? | -
